Most compounds without a hit are left out; they make up all but 11% or so of the library.
PNC assembly inh – perinucleolar compartment assembly inhibition; PC3M PTB-GFP, PNC prevalence imaging, 16 h; hits give low values; activity change (PNC), negative = inhibition, % at 10 µM; 3.1% of 140,000 active; AID 2417;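 active means readout at or below -70, meaning at least 70% loss of cells showing the perinucleolar compartment, a nuclear body marking cancer cells; inconclusive means readout between -30 and a set limit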;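 further: plate controls were DMSO wells for no effect and camptothecin positive control wells for full effect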
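PC3M cells stably expressing PTB-GFP, 750–1000 cells/well, treated 16 h at 37 °C with compound (23 nl of library stock), in duplicate. After paraformaldehyde fixation and Hoechst stain, imaged at 20x; PNC prevalence scored by image analysis.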
ALDH1A1 inh – ALDH1A1 (human) enzyme inhibition | Potency, µM (titrated, usually from 75.3 µM), for the others: at the highest dose activity, negative = inhibition, most hits filed as inhibitors | Purified ALDH1A1, NADH fluorescence, propionaldehyde substrate | P00352 | 7.3% of 220,000 active;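 further: potency means the concentration at half of the fitted maximal effect; plate controls were no enzyme wells and a reference inhibitor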
Target sequence (P00352 whole entry, looked up): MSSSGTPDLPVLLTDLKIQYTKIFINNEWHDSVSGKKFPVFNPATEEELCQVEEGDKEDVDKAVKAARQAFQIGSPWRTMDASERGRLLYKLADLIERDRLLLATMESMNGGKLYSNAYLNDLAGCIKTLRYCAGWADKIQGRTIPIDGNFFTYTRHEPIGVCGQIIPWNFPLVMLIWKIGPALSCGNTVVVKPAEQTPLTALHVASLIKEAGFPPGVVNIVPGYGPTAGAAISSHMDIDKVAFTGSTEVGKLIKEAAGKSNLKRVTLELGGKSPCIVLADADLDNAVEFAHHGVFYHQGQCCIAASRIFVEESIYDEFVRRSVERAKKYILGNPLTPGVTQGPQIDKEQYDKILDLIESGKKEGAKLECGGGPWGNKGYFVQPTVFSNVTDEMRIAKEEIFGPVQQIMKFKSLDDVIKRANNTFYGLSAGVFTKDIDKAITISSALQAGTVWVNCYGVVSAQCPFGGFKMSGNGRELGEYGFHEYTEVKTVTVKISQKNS
HPGD inh – inhibitors of human 15-hydroxyprostaglandin dehydrogenase (HPGD); P15428; purified HPGD, NADH fluorescence kinetic, PGE2 substrate; Potency, µM, for inactives: top-dose activity change, negative = inhibition, hits mostly inhibitors; 4.3% of 150,000 active; AID 894; further: potency means the concentration at half of the fitted maximal effect
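20 nM HPGD preincubated 15 min at room temperature with compound in 50 mM Tris-HCl pH 8, 0.01% Tween 20. Started with 1 mM NAD+ and 30 uM prostaglandin E2; NADH fluorescence (360/450 nm) read 5 times over 30-s intervals, last minus first.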
Numbers without * were called inactive; ? = inconclusive; . = not tested or not shown; ! = not active in a repeat; [ ] = remark or other dose. Unless noted, the call rests on the fitted dose curve; in most records, active means well fitted inhibition curve with a large enough effect (not every such curve was filed as active); inconclusive means small, poorly fitted or top-dose-only effect, or another doubt; inactive means no such curve, though single readings can be large or run the other way. Unless noted, on the % scale 0 is the no-effect control and ±100 the full control effect.

SMILES | PNC assembly inh | ALDH1A1 inh | HPGD inh
COc1ccccc1NC(=S)N1CC(C)OC(C)C1 (stereo not drawn) | . | -1% | .
CCCn1c(=NC(=O)c2ccco2)c(C(=O)OCC)cc2c(=O)n3ccccc3nc21 | 19 | ? | ?
Cc1nc(NCCO)c2nnn(Cc3ccccc3F)c2n1 | -93* | ? | 2%
CC1(C)C(O)C=C[C@@]2(C)C1CC(=O)O[C@@]1(C)C3=CC(=O)OC(c4ccoc4)[C@]3(C)CCC21 (stereo partly drawn) | . | 22µM* | 0%
CC(C)NC(=O)NC(=O)COC(=O)c1cccc(OC(F)F)c1 | . | 7% | .
CC(=O)Nc1ccc(NC(=O)c2ccccc2Sc2ccc([N+](=O)[O-])cc2Cl)cc1 | -80* | ? | -17%
Cc1ccc([N+](=O)[O-])cc1N/C=C/C(=O)c1ccco1 | 2 | 22µM* | -24%
Cc1cccc(C)c1NS(=O)(=O)c1ccc(OCCNS(C)(=O)=O)cc1 | . | 24% | .
CC(C)NC(=O)CCn1nc(-c2ccc(Cl)cc2)c2ccccc2c1=O | . | -2% | .
CCN(CC)C(=O)N1CCN(C(=O)N2CCOCC2)CC1 | . | 5% | .
COc1ccc(Br)cc1CNC(=O)Cc1c(C(=O)O)[nH]c2ccc(Cl)cc12 | . | 2% | .
OCC(CO)(CO)N=Cc1c(O)ccc2ccccc12 | -3 | ? | -20%
CCOC(=O)c1c(C)nc(C)c(C(=O)OCC)c1-c1ccc(Br)cc1 | 3 | 0% | .
CC(=O)c1ccc(N2CCN(C(=O)c3ccc(Cn4c(=S)[nH]c5ccc(N6CCOCC6)cc5c4=O)cc3)CC2)cc1 | . | -11% | .
Cc1ccc(NC(=O)CCNC(=O)c2ccco2)cc1F | . | -4% | .
Cc1ccc(N2CC(C(=O)O)CC2=O)cc1 (stereo not drawn) | . | 0% | .
O=C1/C(=C/c2ccccc2)Oc2ccccc21 | . | -3%[13.5 µM] | .
CC1CCC2C(=O)N(c3ccccc3OC(=O)c3ccccc3F)C(=O)C2C1 (stereo not drawn) | . | 3% | .
CN(C(=S)SCc1ccccc1)C1CCS(=O)(=O)C1 (stereo not drawn) | . | -3% | .
Cc1occc1-c1nnc(SCC(=O)Nc2ccccc2-c2ccccc2)n1C | 15 | 22µM* | -7%
CSc1nc2sc3c(c2c(=O)n1CC(C)C)CC(C)(C)OC3 | . | 7% | .
COc1ccc(C(=O)NCC(=O)NCC(=O)OCC(=O)c2cccs2)cc1 | ? | 16µM* | -12%
COC(=O)c1c(C(=O)OC)c2cc(C)ccn2c1Cl | 6 | -5% | -29%
Nc1ncnc2c1ncn2C1OC(CO)C(O)C1O (stereo not drawn) | . | -6% | -10%
Cc1nn(C)c(C)c1NC(=O)c1ccc(S(=O)(=O)N(C)C)cc1 | ? | 4% | 2%
SMILES | PNC assembly inh | ALDH1A1 inh | HPGD inh
COc1ccc(Cc2nnc(NC(=O)c3cccc([N+](=O)[O-])c3)s2)cc1 | 28 | 10% | -9%
Cc1cc(C)n2nc(SCC(=O)c3cc(C)n(-c4cc(C)on4)c3C)nc2n1 | 3 | 4% | .
CCCOc1ccc(N2C(=O)CC(N3CCN(c4nc5ccccc5s4)CC3)C2=O)cc1 (stereo not drawn) | -11 | 14µM* | -15%
COc1cccc(/C=N/n2nnc3c(cnn3-c3ccccc3)c2=O)c1 | 84 | 0.89µM* | ?
CC(C)(C)C(=O)/C(C#N)=c1\s/c(=C\c2ccncc2)c(=O)n1CCCN1CCOCC1 | 2 | ? | -5%
COc1cc(NC(=O)COC(=O)c2nc3nc(C)cc(C)n3n2)cc(OC)c1 | 63 | 10% | -11%
CC(C)(C)CC(C)(C)NC(=S)Nc1ccc(S(=O)(=O)N2CCOCC2)cc1 | -18 | ? | -5%
CCOC(=O)Cn1nc(C)n(-c2cccc(Cl)c2)c1=O | . | 8% | .
CC(C)COCC1CC2(CC(C)C(=O)CC2=O)C(=O)O1 (stereo not drawn) | -28 | -4% | -2%
COc1ccc(-n2nnnc2SCC(=O)N2CCN(C(=O)c3ccco3)CC2)cc1OC | . | 32µM* | .
COc1cc(C(=O)NC(=S)Nc2ccc3c(c2)C(=O)N(C)C3=O)cc(OC)c1OC | 9 | 1µM* | -4%
Cc1cc([N+](=O)[O-])cc2c1NCC1CC=CC21 (stereo not drawn) | ? | ? | -2%
COc1ccc(CNC(=O)CCS(=O)(=O)c2cccc3nonc23)cc1 | 3 | 18µM* | -6%
O=C(NCCO)c1ccc(Cl)c(Cl)c1 | ? | 2% | ?
CCc1ccccc1NC(=O)CSC1=C(C#N)C(c2ccc3c(c2)OCO3)C2=C(CCCC2=O)N1 (stereo not drawn) | ? | 25µM* | -20%
CC(=O)Nc1ccc(N2CCCCC2)c(C(=O)Nc2cccc(C)c2)c1 | -3 | 11µM* | -9%

Screening data: PubChem, National Center for Advancing Translational Sciences (NCATS)
